# Reference: PubChem BioAssay AID2284344 (EPA ToxCast)
# Records with an inconclusive call do not appear. The source made the active and inactive calls. Rule for the calls: active = hit-call score of the fitted dose curve at least 0.9, where 1 is the maximum; inconclusive = response in the unintended direction; inactive = score below 0.9.
# System: frog Peroxisome Proliferator-activated Receptor-alpha (PPARa), gene 398843
# Assay: ATG_frPPARa_EcoTox2: Attagene TRANS-FACTORIAL EcoTox-2 HepG2 Assay for frog Peroxisome Proliferator-activated Receptor-alpha (PPARa)
# Experimental: ATG_EcoTox2 is a cell-based, multiplexed assay created by modifying the existing Attagene TRANS-FACTORIAL system to include a panel of nuclear receptors from some or all the following species: human (Homo sapiens), african clawed frog (Xenopus laevis), rainbow trout (Oncorhynchus mykiss), japanese medaka (Oryzias latipes), and zebrafish (Danio rerio). The ECOTOX2-FACTORIAL format uses HepG2, a human liver cell line, with measurements taken at 24 hours after chemical dosing in a 24-well plate. ATG_frPPARa_EcoTox2 is one of 29 assay components calculated in the ATG_EcoTox2 assay. It is designed to make measurements of mRNA induction, a form of inducible reporter, as detected with fluorescence intensity signals by Reverse transcription polymerase chain reaction (RT-PCR) and Capillary electrophoresis technology.The assay endpoint ATG_frPPARa_EcoTox2 was analyzed in the positive analysis fitting direction relative to DMSO as the negative control and baseline of activity. Using a type of inducible reporter, measures of mRNA for gain-of-signal activity can be used to understand the reporter gene at the transcription factor-level as they relate to the gene PPARa. Furthermore, this assay endpoint can be referred to as a primary readout, because this assay has produced multiple assay endpoints where this one serves a reporter gene function. To generalize the intended target to other relatable targets, this assay endpoint is annotated to the nuclear receptor intended target family, where the subfamily is non-steroidal.
# Human liver HepG2 cells are transiently transfected with multiple reporter transcription units (MRTUs) in 6-well plates using FuGene 6 reagent (Roche; 3 ml FuGene/1 mg DNA). The MRTU constructs are regulated by a cis-regulating element (promoter). Each RTU expresses a GAL4-UAS that regulates the transcription of a nearby target reporter gene sequence. A major difference between the CIS and TRANS system is that in CIS activities of endogenous TFs are measured, whereas the TRANS assay evaluates changes in activities of exogenous, chimeric NR-Gal4 proteins. […] At the end of 24 hour incubation, total RNA was isolated using TriZol reagent (Invitrogen). The isolated RNA is then reverse-transcribed using oligo(dT) primer and Mo-MLV reverse transcriptase (Invitrogen) with DNAse I (Ambion) treatment for 30 min. The one-tenth of the produced cDNA was amplified by PCR using Taq DNA polymerase (Invitrogen) and two reporter sequence-specific primers. […] The fragments were purified using Qiaquick PCR columns (Qiagen), analyzed on an ABI 3130xL genetic analyzer (Applied Biosystems) with peak positions identified by using a set of X-rhodamine (ROX)-labeled MapMarker1000 molecular weight standards (BioVentures). […]
Structure (SMILES),outcome,AC50
O=P(Oc1ccccc1)(Oc1ccccc1)Oc1ccccc1,inactive,
O=S(=O)(O)C(F)(F)C(F)(F)C(F)(F)C(F)(F)C(F)(F)C(F)(F)F,inactive,
[Cl][Sn]([c]1ccccc1)([c]1ccccc1)[c]1ccccc1,inactive,
O=C(O)C(F)(F)C(F)(F)C(F)(F)C(F)(F)C(F)(F)C(F)(F)C(F)(F)F,,75 µM (active)
